Reference: the supplement of paper PMC8728848
The full list was thinned out, with the strongest signals kept by preference.

Legend:
Assay in all cases: glycan array binding signal (z-score within array); higher = stronger binding
Settings in all cases: glycan notation: IUPAC condensed, linker removed
Fuc(a1-2)Gal(b1-4)Glc = target: Fuc(a1-2)Gal(b1-4)Glc
How it was run: (§1)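 Columns mapping to the same glycan were averaged after glycan names were converted to IUPAC-condensed notation. The data come from 3228 arrays in the Consortium for Functional Glycomics database, limited to those with an available protein sequence. Binding is reported as a within-array Z-score averaged across arrays of one protein sequence and across linkers.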

Fuc(a1-2)Gal(b1-4)GlcNAc = target: Fuc(a1-2)Gal(b1-4)GlcNAc
How it was run: as §1

[1] = target: Fuc(a1-2)Gal(b1-4)[Fuc(a1-3)]GlcNAc(b1-3)Gal(b1-4)[Fuc(a1-3)]GlcNAc(b1-3)Gal(b1-4)[Fuc(a1-3)]GlcNAc
How it was run: as §1

[2] = target: Fuc(a1-2)Gal(b1-4)[Fuc(a1-3)]GlcNAc(b1-3)GalNAc
How it was run: as §1

[3] = target: Fuc(a1-2)[Gal(a1-3)]Gal(b1-4)GlcNAc(b1-2)Man(a1-3)[Fuc(a1-2)[Gal(a1-3)]Gal(b1-4)GlcNAc(b1-2)Man(a1-6)]Man(b1-4)GlcNAc(b1-4)[Fuc(a1-6)]GlcNAc
How it was run: as §1

[4] = target: Fuc(a1-2)[Gal(a1-3)]Gal(b1-4)[Fuc(a1-3)]Glc
How it was run: as §1

[5] = target: Fuc(a1-2)[Gal(a1-3)]Gal(b1-4)[Fuc(a1-3)]GlcNAc
How it was run: as §1

[6] = target: Fuc(a1-2)[GalNAc(a1-3)]Gal(b1-3)GlcNAc(b1-6)GalNAc
How it was run: as §1

[7] = target: Fuc(a1-2)[GalNAc(a1-3)]Gal(b1-4)[Fuc(a1-3)]GlcNAc(b1-3)GalNAc
How it was run: as §1

[8] = target: Fuc(a1-2)[GalNAc(b1-3)]Gal
How it was run: as §1

[9] = target: Gal(a1-3)Gal(b1-3)GlcNAc(b1-2)Man(a1-3)[Gal(a1-3)Gal(b1-3)GlcNAc(b1-2)Man(a1-6)]Man(b1-4)GlcNAc(b1-4)GlcNAc
How it was run: as §1

[10] = target: Gal(a1-3)Gal(b1-3)[Fuc(a1-4)]GlcNAc(b1-2)Man(a1-3)[Gal(a1-3)Gal(b1-3)[Fuc(a1-4)]GlcNAc(b1-2)Man(a1-6)]Man(b1-4)GlcNAc(b1-4)GlcNAc
How it was run: as §1

Gal(a1-3)Gal(b1-4)GlcNAc = target: Gal(a1-3)Gal(b1-4)GlcNAc
How it was run: as §1

[11] = target: Gal(b1-3)GlcNAc(b1-2)Man(a1-3)[GlcNAc(b1-4)][Gal(b1-3)GlcNAc(b1-2)Man(a1-6)]Man(b1-4)GlcNAc(b1-4)GlcNAc
How it was run: as §1

[12] = target: Gal(b1-3)GlcNAc(b1-3)Gal(b1-4)GlcNAc(b1-2)[Gal(b1-3)GlcNAc(b1-3)Gal(b1-4)GlcNAc(b1-6)]Man(a1-6)[Gal(b1-3)GlcNAc(b1-3)Gal(b1-4)GlcNAc(b1-2)Man(a1-3)]Man(b1-4)GlcNAc(b1-4)[Fuc(a1-6)]GlcNAc
How it was run: as §1

[13] = target: Gal(b1-4)GlcNAc(b1-2)Man(a1-3)[Gal(b1-4)GlcNAc(b1-2)Man(a1-6)]Man(b1-4)GlcNAc(b1-4)[Fuc(a1-6)]GlcNAc
How it was run: as §1

[14] = target: Gal(b1-4)GlcNAc(b1-3)Gal(b1-4)GlcNAc(b1-2)[Gal(b1-4)GlcNAc(b1-3)Gal(b1-4)GlcNAc(b1-6)]Man(a1-6)[Gal(b1-4)GlcNAc(b1-3)Gal(b1-4)GlcNAc(b1-2)Man(a1-3)]Man(b1-4)GlcNAc(b1-4)GlcNAc
How it was run: as §1

[15] = target: Gal(b1-4)GlcNAc(b1-3)Gal(b1-4)GlcNAc(b1-2)[Gal(b1-4)GlcNAc(b1-3)Gal(b1-4)GlcNAc(b1-6)]Man(a1-6)[Gal(b1-4)GlcNAc(b1-3)Gal(b1-4)GlcNAc(b1-2)Man(a1-3)]Man(b1-4)GlcNAc(b1-4)[Fuc(a1-6)]GlcNAc
How it was run: as §1

[16] = target: Gal(b1-4)GlcNAc(b1-3)Gal(b1-4)GlcNAc(b1-3)Gal(b1-4)GlcNAc(b1-3)Gal(b1-4)GlcNAc(b1-3)Gal(b1-4)GlcNAc(b1-2)[Gal(b1-4)GlcNAc(b1-3)Gal(b1-4)GlcNAc(b1-3)Gal(b1-4)GlcNAc(b1-3)Gal(b1-4)GlcNAc(b1-3)Gal(b1-4)GlcNAc(b1-6)]Man(a1-6)[Gal(b1-4)GlcNAc(b1-3)Gal(b1-4)GlcNAc(b1-3)Gal(b1-4)GlcNAc(b1-3)Gal(b1-4)GlcNAc(b1-3)Gal(b1-4)GlcNAc(b1-2)Man(a1-3)]Man(b1-4)GlcNAc(b1-4)[Fuc(a1-6)]GlcNAc
How it was run: as §1

[17] = target: Gal3S(b1-4)[Fuc(a1-3)]GlcNAc6S
How it was run: as §1

Gal6S(b1-4)Glc6S = target: Gal6S(b1-4)Glc6S
How it was run: as §1

[18] = target: Glc(a1-6)Glc(a1-6)Glc(a1-6)Glc
How it was run: as §1

[19] = target: GlcA3S(b1-3)Gal(b1-4)GlcNAc(b1-3)Gal(b1-4)Glc
How it was run: as §1

[20] = target: GlcNAc(b1-2)Man(a1-3)[GlcNAc(b1-2)Man(a1-6)]Man(b1-4)GlcNAc(b1-4)[Fuc(a1-6)]GlcNAc
How it was run: as §1

B1: Nc3LysM (protein)
chain: QFTVPPDTTAEPNTIKTCTWWHVAGSGDSCTSIASTYGITSEQFARWDMETTDSPKNPSVATACKLTVGNSYCIENNFGQDDPPTPSISSSTLIGTATTSTTASTTTGNGISTPTPIQEGMETATTTTSSGNGITTPTPTQAGMETVGNCDRFHLVKSGDQCGTIASTYGITLANFYSWNPAVGTSCQSLWLDTYVCVRTIGFVPPKTTTTTTKKPTSTTSAGGVATPTPTQPGMETVSGCKKFHKGRGNVSTVASGDQCGTIATRYGISLANFYSWNPAVGSSCQTLWLDYYVCVGR
glycan array binding signal (z-score) (Fuc(a1-2)Gal(b1-4)Glc): 0.401 | glycan array binding signal (z-score) (Fuc(a1-2)Gal(b1-4)GlcNAc): -0.219 | glycan array binding signal (z-score) [1]: 0.172 | glycan array binding signal (z-score) [2]: -0.251 | glycan array binding signal (z-score) [3]: -0.173 | glycan array binding signal (z-score) [4]: 0.064 | glycan array binding signal (z-score) [5]: -0.157 | glycan array binding signal (z-score) [6]: -0.237 | glycan array binding signal (z-score) [7]: -0.076 | glycan array binding signal (z-score) [8]: -0.092 | glycan array binding signal (z-score) [9]: 0.295 | glycan array binding signal (z-score) [10]: 0.161 | glycan array binding signal (z-score) (Gal(a1-3)Gal(b1-4)GlcNAc): 0.019 | glycan array binding signal (z-score) [11]: 0.083 | glycan array binding signal (z-score) [12]: 0.304 | glycan array binding signal (z-score) [13]: -0.048 | glycan array binding signal (z-score) [14]: 0.008 | glycan array binding signal (z-score) [15]: -0.048 | glycan array binding signal (z-score) [16]: 0.342 | glycan array binding signal (z-score) [17]: 0.178 | glycan array binding signal (z-score) (Gal6S(b1-4)Glc6S): 0.307 | glycan array binding signal (z-score) [18]: 0.326 | glycan array binding signal (z-score) [19]: -0.126 | glycan array binding signal (z-score) [20]: 0.106
